Reference: the supplement of paper PMC10849652
Of roughly 8,800 targets only a part is listed; those with a hit were picked by preference. About 0.5% of all pairs of compound and target were hits.

Assays:
Experiment in all cases: log2 fold change, soluble protein after heating vs DMSO (PISA); higher = thermal stabilisation; K562 lysate, 10 uM; active = over 0.2 and 3.5 SD of the protein, either way, in both replicates (recomputed)
[1] = compound: CCCS(=O)(=O)Nc1ccc(F)c(C(=O)c2c[nH]c3ncc(-c4ccc(Cl)cc4)cc23)c1F [vemurafenib]
Procedure, shortened: (§1)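 Following dounce homogenisation of K562 pellets in PBS pH 7.4 with 1 mM MgCl2, crude extract at 1 mg/mL protein was incubated for 30 min with 10 μM compound. Aliquots were then heated for 3 min over 48°C-58°C and pooled, NP-40 was added to 0.5% at 4°C, and soluble protein was recovered as the supernatant at 21,000xg for 90 min. Channel-sum-equalised TMTpro 16plex LC-MS/MS quantified this protein. Each value, from duplicates, is a log-two fold change in thermal stability relative to solvent controls.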

[2] = compound: CCCS(=O)(=O)Nc1ccc(F)c(C(=O)c2c[nH]c3ncc(Cl)cc23)c1F
Procedure, shortened: as §1

[3] = compound: CCN(CCCOc1ccc2c(Nc3cc(CC(=O)Nc4cccc(F)c4)[nH]n3)ncnc2c1)CCOP(=O)(O)O [barasertib]
Procedure, shortened: as §1

[4] = compound: CC[C@@H]1C(=O)N(C)c2cnc(Nc3ccc(C(=O)NC4CCN(C)CC4)cc3OC)nc2N1C1CCCC1
Procedure, shortened: as §1

[5] = compound: CC[C@@H]1C(=O)N(C)c2cnc(Nc3ccc(C(=O)N[C@H]4CC[C@H](N5CCN(CC6CC6)CC5)CC4)cc3OC)nc2N1C(C)C [volasertib]
Procedure, shortened: as §1

[6] = compound: CCn1c(C(=O)N(C2CC2)C2CC2)cc2c3c(ncn3C)c(Nc3cc(C)n(C)n3)nc21
Procedure, shortened: as §1

[7] = compound: CCn1cc(-c2ccnc3[nH]c(-c4cccc(CN(C)C)c4)cc23)c(-c2ccc(NC(=O)N(C)C)cc2)n1
Procedure, shortened: as §1

[8] = compound: CN1CCC(CNc2ccc3ncc(-c4cccc(OC(F)(F)F)c4)n3n2)CC1
Procedure, shortened: as §1

[9] = compound: CN1CCN(CCOc2cc(OC3CCOCC3)c3c(Nc4c(Cl)ccc5c4OCO5)ncnc3c2)CC1 [saracatinib]
Procedure, shortened: as §1

[10] = compound: CN1CCN(c2nc(C3=C(c4c[nH]c5ccccc45)C(=O)NC3=O)c3ccccc3n2)CC1 [sotrastaurin]
Procedure, shortened: as §1

Measured: log2 fold change

ZHX1 (UniProt Q9UKY1)
active: [7] -0.603 | [8] 0.526
inactive: [1] -0.058 | [2] 0.057 | [3] 0.059 | [4] 0.144 | [5] -0.079 | [6] -0.056 | [9] 0.011 | [10] 0.029

WDR3 (UniProt Q9UNX4)
inactive: [1] -0.01 | [2] 0.011 | [3] 0.042 | [4] -0.063 | [5] -0.043 | [6] 0.01 | [7] -0.024 | [8] 0.019 | [9] 0.002 | [10] 0.062

WDR24 (UniProt Q96S15)
UniProt Q96S15, sequence (Q96S15 whole entry, looked up): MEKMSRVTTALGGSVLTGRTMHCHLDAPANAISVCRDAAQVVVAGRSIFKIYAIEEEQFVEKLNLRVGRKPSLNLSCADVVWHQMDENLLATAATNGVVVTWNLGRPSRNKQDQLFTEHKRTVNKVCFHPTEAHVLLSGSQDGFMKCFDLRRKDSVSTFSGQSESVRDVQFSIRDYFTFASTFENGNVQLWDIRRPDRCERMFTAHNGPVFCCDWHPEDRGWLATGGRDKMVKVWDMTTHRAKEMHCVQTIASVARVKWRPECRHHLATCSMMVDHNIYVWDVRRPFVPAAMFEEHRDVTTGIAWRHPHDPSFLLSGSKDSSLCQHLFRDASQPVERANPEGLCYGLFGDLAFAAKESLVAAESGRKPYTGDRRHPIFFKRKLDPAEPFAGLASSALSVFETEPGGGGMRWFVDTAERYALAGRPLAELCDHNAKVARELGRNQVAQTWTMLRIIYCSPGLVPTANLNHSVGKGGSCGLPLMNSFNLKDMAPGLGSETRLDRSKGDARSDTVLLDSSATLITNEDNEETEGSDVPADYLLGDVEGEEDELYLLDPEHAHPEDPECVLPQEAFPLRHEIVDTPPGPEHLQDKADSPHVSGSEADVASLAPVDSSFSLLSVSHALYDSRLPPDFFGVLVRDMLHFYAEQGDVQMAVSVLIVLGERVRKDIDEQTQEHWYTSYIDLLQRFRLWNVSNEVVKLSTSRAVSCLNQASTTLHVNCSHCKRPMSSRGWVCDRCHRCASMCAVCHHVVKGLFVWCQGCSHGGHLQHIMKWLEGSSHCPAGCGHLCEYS
inactive: [1] 0.083 | [2] -0.036 | [3] 0.129 | [4] -0.055 | [5] -0.035 | [6] 0.047 | [7] -0.026 | [8] 0.043 | [9] 0.078 | [10] 0.082

ZFYVE19 (UniProt Q96K21)
active: [7] -0.232
inactive: [1] 0 | [2] 0.02 | [3] 0.016 | [4] 0.077 | [5] 0.023 | [6] 0.006 | [8] 0.126 | [9] -0.027 | [10] 0.013

ZNHIT6 (UniProt Q9NWK9)
UniProt Q9NWK9, sequence (Q9NWK9 whole entry, looked up): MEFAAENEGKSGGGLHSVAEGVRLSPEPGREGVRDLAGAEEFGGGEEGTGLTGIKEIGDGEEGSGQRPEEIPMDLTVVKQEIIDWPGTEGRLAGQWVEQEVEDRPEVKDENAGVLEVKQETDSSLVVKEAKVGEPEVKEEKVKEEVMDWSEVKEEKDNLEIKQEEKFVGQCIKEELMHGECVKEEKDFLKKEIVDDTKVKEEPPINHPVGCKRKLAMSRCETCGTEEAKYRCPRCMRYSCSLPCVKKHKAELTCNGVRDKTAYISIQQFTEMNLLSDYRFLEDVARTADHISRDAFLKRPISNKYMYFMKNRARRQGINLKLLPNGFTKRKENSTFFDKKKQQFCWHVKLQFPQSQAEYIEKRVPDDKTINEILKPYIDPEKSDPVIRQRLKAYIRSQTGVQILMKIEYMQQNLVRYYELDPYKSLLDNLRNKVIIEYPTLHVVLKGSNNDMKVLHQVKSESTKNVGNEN
inactive: [1] -0.001 | [2] 0.035 | [3] 0.009 | [4] 0.023 | [5] -0.016 | [6] 0.05 | [7] 0.089 | [8] -0.071 | [9] -0.029 | [10] -0.005

YTHDC2 (UniProt Q9H6S0)
inactive: [1] 0.068 | [2] 0.022 | [3] 0.07 | [4] -0.013 | [5] -0.027 | [6] 0.025 | [7] 0.025 | [8] 0.005 | [9] 0.015 | [10] 0.022

YDJC (UniProt A8MPS7)
inactive: [1] -0.022 | [2] 0.006 | [3] 0.017 | [4] 0.01 | [5] -0.038 | [6] -0.063 | [7] 0.012 | [8] 0.055 | [9] 0.024 | [10] 0.008

WRNIP1 (UniProt Q96S55)
inactive: [1] 0.036 | [2] 0.042 | [3] 0.064 | [4] -0.114 | [5] -0.128 | [6] 0.014 | [7] -0.026 | [8] 0.03 | [9] -0.006 | [10] 0.042

WDR77 (UniProt Q9BQA1)
inactive: [1] -0.095 | [2] -0.012 | [3] -0.045 | [4] -0.029 | [5] 0.004 | [6] 0.022 | [7] -0.004 | [8] 0.011 | [9] -0.032 | [10] 0.001

VPS39 (UniProt Q96JC1)
active: [7] 0.73
inactive: [1] -0.034 | [2] 0.014 | [3] 0.022 | [4] -0.029 | [5] -0.045 | [6] 0.001 | [8] -0.151 | [9] 0.018 | [10] -0.008

WDR36 (UniProt Q8NI36)
inactive: [1] 0.014 | [2] 0.018 | [3] 0.011 | [4] -0.058 | [5] -0.022 | [6] 0.034 | [7] 0.012 | [8] -0.076 | [9] -0.015 | [10] 0.044

USE1 (UniProt Q9NZ43)
inactive: [1] -0.071 | [2] -0.049 | [3] 0.021 | [4] 0.036 | [5] 0.04 | [6] 0.093 | [7] 0.002 | [8] -0.103 | [9] -0.02 | [10] 0.017

WDR62 isoform 4 (UniProt O43379)
inactive: [1] 0.004 | [2] 0.065 | [3] 0.031 | [4] -0.063 | [5] 0 | [6] 0.003 | [7] -0.009 | [8] -0.044 | [9] 0.04 | [10] 0.031

USP10 isoform 2 (UniProt Q14694)
UniProt Q14694, sequence (Q14694 whole entry, looked up): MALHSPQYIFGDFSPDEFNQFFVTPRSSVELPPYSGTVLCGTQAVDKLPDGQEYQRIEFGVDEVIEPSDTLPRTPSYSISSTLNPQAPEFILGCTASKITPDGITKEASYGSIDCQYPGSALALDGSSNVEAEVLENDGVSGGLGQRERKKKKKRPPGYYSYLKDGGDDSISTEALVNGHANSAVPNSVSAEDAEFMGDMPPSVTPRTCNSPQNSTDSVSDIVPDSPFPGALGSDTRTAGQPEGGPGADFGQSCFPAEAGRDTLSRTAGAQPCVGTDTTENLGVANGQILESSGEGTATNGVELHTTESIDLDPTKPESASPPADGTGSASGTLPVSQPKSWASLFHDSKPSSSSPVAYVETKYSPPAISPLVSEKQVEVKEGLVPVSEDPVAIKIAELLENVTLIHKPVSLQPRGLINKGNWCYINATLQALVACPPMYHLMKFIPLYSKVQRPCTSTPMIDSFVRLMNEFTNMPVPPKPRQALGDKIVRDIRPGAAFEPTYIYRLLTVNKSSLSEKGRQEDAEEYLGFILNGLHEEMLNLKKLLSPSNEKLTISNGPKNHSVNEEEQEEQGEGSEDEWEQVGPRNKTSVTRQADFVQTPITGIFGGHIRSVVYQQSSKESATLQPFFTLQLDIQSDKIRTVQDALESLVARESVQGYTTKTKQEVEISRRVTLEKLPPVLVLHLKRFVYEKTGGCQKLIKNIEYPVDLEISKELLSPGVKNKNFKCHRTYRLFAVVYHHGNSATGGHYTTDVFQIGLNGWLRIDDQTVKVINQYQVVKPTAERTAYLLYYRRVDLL
inactive: [1] 0.021 | [2] 0.013 | [3] 0.002 | [4] -0.005 | [5] -0.039 | [6] 0.013 | [7] -0.079 | [8] 0 | [9] 0.005 | [10] 0.008

XPO6 (UniProt Q96QU8)
inactive: [1] 0.033 | [2] 0.013 | [3] 0.062 | [4] -0.03 | [5] -0.058 | [6] -0.049 | [7] 0.448 | [8] 0.071 | [9] -0.007 | [10] 0

WDR45 isoform 2 (UniProt Q9Y484)
UniProt Q9Y484, sequence (Q9Y484 whole entry, looked up): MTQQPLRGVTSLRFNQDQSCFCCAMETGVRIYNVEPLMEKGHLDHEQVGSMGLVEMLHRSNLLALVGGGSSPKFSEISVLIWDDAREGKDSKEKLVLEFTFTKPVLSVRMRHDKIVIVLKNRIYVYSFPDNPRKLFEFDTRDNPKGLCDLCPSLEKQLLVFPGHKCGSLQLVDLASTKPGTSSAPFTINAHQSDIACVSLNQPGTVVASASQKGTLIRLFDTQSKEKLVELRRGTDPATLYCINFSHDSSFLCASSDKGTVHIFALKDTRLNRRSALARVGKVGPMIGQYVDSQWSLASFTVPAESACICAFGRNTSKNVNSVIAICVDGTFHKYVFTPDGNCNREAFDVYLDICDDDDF
inactive: [1] -0.028 | [2] 0.043 | [3] 0.005 | [4] 0.052 | [5] 0 | [6] 0.12 | [7] -0.19 | [8] 0.086 | [9] 0.01 | [10] 0.024

USP48 isoform 8 (UniProt Q86UV5)
UniProt Q86UV5, sequence (Q86UV5 whole entry, looked up): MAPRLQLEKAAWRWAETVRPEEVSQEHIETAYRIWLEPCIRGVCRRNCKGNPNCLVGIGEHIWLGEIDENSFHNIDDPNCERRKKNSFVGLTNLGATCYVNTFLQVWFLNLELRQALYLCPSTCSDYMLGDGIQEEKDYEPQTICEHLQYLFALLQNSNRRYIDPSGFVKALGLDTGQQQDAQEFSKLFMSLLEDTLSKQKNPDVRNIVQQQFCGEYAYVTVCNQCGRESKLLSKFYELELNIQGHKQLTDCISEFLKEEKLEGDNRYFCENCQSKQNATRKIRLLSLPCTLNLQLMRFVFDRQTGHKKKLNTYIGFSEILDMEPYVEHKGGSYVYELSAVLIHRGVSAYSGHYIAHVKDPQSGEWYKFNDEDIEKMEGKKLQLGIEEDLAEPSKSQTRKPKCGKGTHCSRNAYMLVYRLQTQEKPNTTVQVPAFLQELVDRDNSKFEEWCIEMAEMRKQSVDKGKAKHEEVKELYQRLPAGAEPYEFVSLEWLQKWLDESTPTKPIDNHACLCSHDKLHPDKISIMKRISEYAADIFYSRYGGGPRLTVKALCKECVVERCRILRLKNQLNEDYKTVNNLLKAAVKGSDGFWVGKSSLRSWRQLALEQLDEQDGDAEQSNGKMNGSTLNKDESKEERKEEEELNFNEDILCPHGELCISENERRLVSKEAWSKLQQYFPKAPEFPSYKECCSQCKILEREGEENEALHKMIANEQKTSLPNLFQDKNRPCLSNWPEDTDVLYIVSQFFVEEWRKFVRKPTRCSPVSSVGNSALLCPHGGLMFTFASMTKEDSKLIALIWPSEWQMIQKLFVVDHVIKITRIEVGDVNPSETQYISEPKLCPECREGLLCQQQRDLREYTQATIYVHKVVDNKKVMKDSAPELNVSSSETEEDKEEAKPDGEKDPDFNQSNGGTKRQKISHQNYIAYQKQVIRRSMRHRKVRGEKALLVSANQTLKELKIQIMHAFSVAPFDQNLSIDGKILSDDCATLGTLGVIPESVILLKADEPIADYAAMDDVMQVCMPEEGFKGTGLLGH
inactive: [1] -0.002 | [2] 0.036 | [3] 0.002 | [4] -0.013 | [5] -0.043 | [6] 0.007 | [7] -0.011 | [8] -0.032 | [9] -0.004 | [10] 0.031

VANGL1 (UniProt Q8TAA9)
UniProt Q8TAA9, sequence (Q8TAA9 whole entry, looked up): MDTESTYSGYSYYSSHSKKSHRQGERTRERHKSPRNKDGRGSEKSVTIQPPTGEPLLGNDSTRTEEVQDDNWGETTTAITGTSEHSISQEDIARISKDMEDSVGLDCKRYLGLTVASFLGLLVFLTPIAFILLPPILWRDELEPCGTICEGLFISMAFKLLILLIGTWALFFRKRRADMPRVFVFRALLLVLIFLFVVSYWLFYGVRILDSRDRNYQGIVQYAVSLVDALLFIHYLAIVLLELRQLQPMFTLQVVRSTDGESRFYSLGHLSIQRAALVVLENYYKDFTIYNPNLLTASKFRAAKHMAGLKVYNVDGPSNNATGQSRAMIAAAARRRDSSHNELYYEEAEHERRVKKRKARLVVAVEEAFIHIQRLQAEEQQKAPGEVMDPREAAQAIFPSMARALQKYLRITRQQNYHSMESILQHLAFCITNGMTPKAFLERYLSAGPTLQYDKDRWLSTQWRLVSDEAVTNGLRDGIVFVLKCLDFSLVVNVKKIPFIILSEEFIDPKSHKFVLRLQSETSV
inactive: [1] -0.075 | [2] 0.023 | [3] 0.101 | [4] 0.004 | [5] -0.009 | [6] 0.105 | [7] -0.088 | [8] 0.058 | [9] 0.044 | [10] 0.125

USP34 (UniProt Q70CQ2)
inactive: [1] 0.006 | [2] 0.039 | [3] 0.048 | [4] -0.054 | [5] -0.052 | [6] 0.014 | [7] 0.027 | [8] -0.079 | [9] 0.026 | [10] -0.008

XPO5 (UniProt Q9HAV4)
inactive: [1] -0.006 | [2] 0.005 | [3] 0.022 | [4] -0.028 | [5] -0.062 | [6] 0.027 | [7] -0.043 | [8] -0.041 | [9] 0.011 | [10] 0.007

ZDHHC18 (UniProt Q9NUE0)
inactive: [1] 0.043 | [2] 0.026 | [3] 0.016 | [4] -0.019 | [5] -0.052 | [6] -0.068 | [7] -0.138 | [8] 0.085 | [9] 0.036 | [10] 0.04

XAB2 (UniProt Q9HCS7)
inactive: [1] 0.033 | [2] 0.075 | [3] -0.015 | [4] 0.065 | [5] -0.02 | [6] 0.05 | [7] -0.044 | [8] 0.017 | [9] 0.006 | [10] 0

USP48 (UniProt Q86UV5)
active: [7] -0.821
inactive: [1] 0.043 | [2] 0.074 | [3] -0.024 | [4] 0.047 | [5] -0.102 | [6] -0.057 | [8] 0.146 | [9] -0.021 | [10] -0.12

ZNF593 (UniProt O00488)
UniProt O00488, sequence (O00488 whole entry, looked up): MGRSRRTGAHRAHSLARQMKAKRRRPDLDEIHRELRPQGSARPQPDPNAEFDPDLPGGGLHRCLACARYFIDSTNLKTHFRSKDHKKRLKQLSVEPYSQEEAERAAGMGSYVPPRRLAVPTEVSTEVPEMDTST
inactive: [1] 0.001 | [2] 0.037 | [3] -0.026 | [4] -0.174 | [5] -0.034 | [6] 0.078 | [7] -0.012 | [8] 0.016 | [9] -0.012 | [10] -0.105

USP3 (UniProt Q9Y6I4)
inactive: [1] 0.041 | [2] -0.007 | [3] 0.008 | [4] 0.023 | [5] -0.012 | [6] -0.011 | [7] 0.064 | [8] -0.041 | [9] 0.011 | [10] 0.011

ZMYM4 (UniProt Q5VZL5)
inactive: [1] 0.008 | [2] 0.003 | [3] 0.126 | [4] 0.013 | [5] 0.041 | [6] 0.033 | [7] 0.013 | [8] 0.029 | [9] 0.023 | [10] 0.043

VPS4A (UniProt Q9UN37)
inactive: [1] 0.096 | [2] -0.006 | [3] 0.014 | [4] -0.063 | [5] -0.09 | [6] 0.054 | [7] -0.12 | [8] -0.036 | [9] 0.027 | [10] 0.056

UPF3B (UniProt Q9BZI7)
UniProt Q9BZI7, sequence (Q9BZI7 whole entry, looked up): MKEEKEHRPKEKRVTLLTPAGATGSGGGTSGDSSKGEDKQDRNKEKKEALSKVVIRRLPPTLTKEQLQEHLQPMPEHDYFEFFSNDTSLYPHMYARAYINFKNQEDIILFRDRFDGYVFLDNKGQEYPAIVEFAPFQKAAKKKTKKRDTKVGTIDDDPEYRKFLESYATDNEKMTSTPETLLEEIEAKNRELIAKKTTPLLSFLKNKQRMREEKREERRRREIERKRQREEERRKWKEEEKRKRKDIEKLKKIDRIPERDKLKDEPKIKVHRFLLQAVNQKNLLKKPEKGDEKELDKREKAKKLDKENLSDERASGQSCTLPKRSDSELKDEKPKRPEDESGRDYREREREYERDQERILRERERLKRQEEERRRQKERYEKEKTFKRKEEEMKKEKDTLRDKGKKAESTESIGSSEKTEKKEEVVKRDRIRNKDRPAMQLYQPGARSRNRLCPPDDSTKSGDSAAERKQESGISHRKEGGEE
inactive: [1] 0.027 | [2] 0.01 | [3] -0.006 | [4] 0.026 | [5] 0.004 | [6] -0.019 | [8] 0.031 | [9] 0.005 | [10] -0.019
active: [7] -0.231

VPS41 (UniProt P49754)
inactive: [1] -0.018 | [2] -0.016 | [3] 0.085 | [4] 0.005 | [5] -0.078 | [6] 0.06 | [7] 0.074 | [8] -0.054 | [9] 0.002 | [10] 0.058

VRK1 (UniProt Q99986)
UniProt Q99986, sequence (Q99986 whole entry, looked up): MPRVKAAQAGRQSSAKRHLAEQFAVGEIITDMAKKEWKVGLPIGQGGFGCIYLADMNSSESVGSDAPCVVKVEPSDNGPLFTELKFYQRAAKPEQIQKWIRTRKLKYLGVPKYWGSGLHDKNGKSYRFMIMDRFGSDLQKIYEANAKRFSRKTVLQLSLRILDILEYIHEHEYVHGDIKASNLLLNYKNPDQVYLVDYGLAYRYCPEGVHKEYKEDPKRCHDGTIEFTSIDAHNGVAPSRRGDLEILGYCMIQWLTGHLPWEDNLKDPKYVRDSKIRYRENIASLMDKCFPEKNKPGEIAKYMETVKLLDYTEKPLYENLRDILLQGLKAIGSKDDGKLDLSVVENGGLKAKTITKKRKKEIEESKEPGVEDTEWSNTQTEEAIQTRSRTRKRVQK
inactive: [1] 0.024 | [2] 0.024 | [3] -0.002 | [4] -0.051 | [5] -0.03 | [6] 0 | [7] -0.041 | [8] 0.031 | [9] 0.002 | [10] 0.178
